Results filed as inconclusive are left out. Activity calls are given as the source filed them. The call rests on the fitted dose curve; in most records, active means well fitted curve in the direction sought with a large enough effect; inconclusive means small, poorly fitted or top-dose-only effect, or another doubt; inactive means no such curve, though single readings can be large; an effect the other way counts as inactive or inconclusive.
What was measured:
[1] = qHTS of pediatric cancer cell lines to identify multiple opportunities for drug repurposing: Primary screen for SK-N-MC cells (AID 1347093)
Method in brief: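 Metabolically active cells were quantified by ATP-dependent luminescence (CellTiter-Glo, 15 min at room temperature) following 48 h treatment. Cells had been plated at 500-1,000 per well and settled for 5 h beforehand.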

[2] = qHTS of pediatric cancer cell lines to identify multiple opportunities for drug repurposing: Primary screen for BT-37 cells (AID 1347094)
Method in brief: (§1)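 Primary screen of approved and investigational compounds on cells in growth media at 37 degrees C, 5% CO2. MIPE set at 11-point and NPC set at 8-point dilutions; viability scored by ATP-based luminescence at 48 hours.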

[3] = qHTS of pediatric cancer cell lines to identify multiple opportunities for drug repurposing: Primary screen for U-2 OS cells (AID 1347096); further: nearly all actives have a fitted effect of over 50% in size
Method in brief: (§2)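 Cells (500-1,000/well) in growth media were settled 5 h at 37 degrees C, then given compounds for 48 h. Viability was read as CellTiter-Glo luminescence. Primary runs used MIPE at 11 points (0.78 nM-46 µM) and NPC at 8 points (0.59 nM-46 µM); follow-ups used 11 points.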

[4] = qHTS of pediatric cancer cell lines to identify multiple opportunities for drug repurposing: Primary screen for Saos-2 cells (AID 1347097); further: nearly all actives have a fitted effect of over 40% in size
Method in brief: as §1

[5] = qHTS of pediatric cancer cell lines to identify multiple opportunities for drug repurposing: Primary screen for SK-N-SH cells (AID 1347098); further: nearly all actives have a fitted effect of over 65% in size
Method in brief: (§3)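 Cells (500-1,000/well) rested 5 h, then received compounds for 48 h; metabolically active cells were measured by CellTiter-Glo luminescence. Final concentrations spanned up to 46 µM (MIPE, 11-point) or 0.59 nM-46 µM (NPC, 8-point) in primary screens, 11-point in follow-ups.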

[6] = qHTS of pediatric cancer cell lines to identify multiple opportunities for drug repurposing: Primary screen for NB1643 cells (AID 1347099); further: nearly all actives have a fitted effect of over 50% in size
Method in brief: as §1

[7] = qHTS of pediatric cancer cell lines to identify multiple opportunities for drug repurposing: Primary screen for LAN-5 cells (AID 1347100)
Method in brief: as §2

[8] = qHTS of pediatric cancer cell lines to identify multiple opportunities for drug repurposing: Primary screen for BT-12 cells (AID 1347101); further: nearly all actives have a fitted effect of over 25% in size
Method in brief: as §3

[9] = qHTS of pediatric cancer cell lines to identify multiple opportunities for drug repurposing: Primary screen for Rh18 cells (AID 1347102); further: nearly all actives have a fitted effect of over 65% in size
Method in brief: as §2

[10] = qHTS of pediatric cancer cell lines to identify multiple opportunities for drug repurposing: Primary screen for NB-EBc1 cells (AID 1347095)
Method in brief: as §1

Measured: Potency
Potency means the concentration at half of the fitted maximal effect.

O=C(NN1CCCC1)NS(=O)(=O)c1ccc(Cl)cc1
inactive: [1] | [2] | [3] | [4] | [5] | [6] | [7] | [8] | [9]

Cc1cc(=O)oc2cc(O[C@@H]3SC[C@@H](O)[C@H](O)[C@H]3O)ccc12
inactive: [1] | [2] | [3] | [4] | [5] | [6] | [7] | [8] | [9]

NS(=O)(=O)c1cc2c(cc1Cl)CN(C1CCCCC1)C2=O
inactive: [1] | [2] | [3] | [4] | [6] | [7] | [8] | [9]

CO[C@@]1(NC(=O)CSC[C@@H](N)C(=O)O)C(=O)N2C(C(=O)O)=C(CSc3nnnn3C)CS[C@@H]21
inactive: [1] | [2] | [10] | [7] | [8]

COC(=O)CCCCC(CCSS/C(CCO)=C(\C)N(C=O)Cc1cnc(C)nc1N)SC(C)=O (stereo unspecified)
inactive: [1] | [2] | [3] | [5] | [6] | [7] | [8] | [9]

CN(C(=O)C(Cl)Cl)c1ccc(OC(=O)c2ccco2)cc1
inactive: [1] | [2] | [3] | [4] | [5] | [6] | [7] | [8] | [9]

CC(C)=CCNc1ncnc2c1ncn2[C@@H]1O[C@H](CO)[C@@H](O)[C@H]1O
active: [1] 3.76 µM | [2] 6.17 µM | [3] 21.1 µM | [5] 5.45 µM | [6] 5.31 µM | [7] 5.96 µM | [9] 2.66 µM

CC(=O)N(CC(=O)N(C)C)c1ccccc1
inactive: [1] | [2] | [3] | [5] | [6] | [7] | [8] | [9]

CC(C)C(=O)Nc1cccc(C2CN3CCSC3=N2)c1 (stereo unspecified)
inactive: [1] | [2] | [3] | [4] | [5] | [6] | [7] | [8] | [9]

CN1CC[C@H](c2c(O)cc(O)c3c(=O)cc(-c4ccccc4Cl)oc23)[C@H](O)C1
active: [1] 0.266 µM | [2] 0.347 µM | [10] 0.133 µM | [8] 0.276 µM

CC(=O)OCC(=O)[C@@]1(O)CCC2C3CCC4=CC(=O)CC[C@]4(C)C3[C@@H](O)C[C@@]21C (stereo partly specified)
inactive: [1] | [2] | [10] | [7] | [8] | [9]

O=c1[nH]c2ccccc2c(=O)n1CCCl
inactive: [1] | [2] | [3] | [4] | [5] | [8] | [9]

COC(=O)c1c(Cl)c(Cl)c(C(=O)OC)c(Cl)c1Cl
inactive: [1] | [2] | [3] | [4] | [5] | [7] | [8] | [9]

CCCc1ccc(OCC(=O)N2CCN(C(=O)COc3ccc(CCC)cc3OC)CC2)c(OC)c1
inactive: [1] | [2] | [3] | [4] | [5] | [6] | [8] | [9]

O=C1c2ccccc2CCc2ccccc21
inactive: [1] | [2] | [3] | [4] | [5] | [6] | [7] | [8] | [9]

O=C(O)Cc1ccc(OCCNC[C@H](O)c2ccccc2)cc1
inactive: [1] | [2] | [3] | [4] | [5] | [6] | [7] | [8] | [9]

Nc1c(I)cc(I)c(C(=O)N(CCC(=O)O)c2ccccc2)c1I
inactive: [1] | [2] | [3] | [4] | [5] | [6] | [7] | [8] | [9]

Cc1ccc2c(Cl)cc(Cl)c(O)c2n1
inactive: [1] | [2] | [3] | [4] | [5] | [6] | [7] | [8] | [9]

CC[N+]1(CC)CCC(=C(c2ccccc2)c2ccccc2)C1C (stereo unspecified)
inactive: [2] | [3] | [4] | [5] | [6] | [7]
active: [1] 18.8 µM

C1N2CN3CN1CN(C2)C3
inactive: [1] | [2] | [3] | [4] | [7] | [8] | [9]

CCCCCCCCCCCCCCCC[n+]1ccccc1
active: [1] 5.31 µM | [2] 15.5 µM | [3] 21.1 µM | [4] 15 µM | [5] 7.7 µM | [7] 13.3 µM | [8] 6.92 µM | [9] 7.5 µM
inactive: [6]

OC1(c2ccccc2)CCNCC1
inactive: [1] | [2] | [3] | [4] | [5] | [6] | [7] | [8]

CCCCOCCOC(=O)c1cccnc1
inactive: [1] | [2] | [3] | [4] | [5] | [6] | [7] | [8] | [9]

CCCCC/C=C\C/C=C\CCCCCCCC(=O)NC(C)c1ccccc1 (stereo unspecified)
inactive: [10] | [6] | [9]
active: [1] 18.8 µM

CCCCCC(=O)O[C@]1(C(C)=O)CC[C@H]2[C@@H]3CCC4=CC(=O)CC[C@]4(C)[C@H]3CC[C@@]21C
active: [1] 13.3 µM | [5] 24.4 µM | [6] 18.8 µM | [7] 26.6 µM | [8] 27.6 µM

N#C/C(=C1/SC[C@@H](c2ccc(Cl)cc2Cl)S1)n1ccnc1
inactive: [3] | [9]
active: [1] 11.9 µM

CN1CCC(N(Cc2cccs2)c2ccccc2)CC1
active: [1] 26.6 µM | [4] 21.1 µM | [8] 21.9 µM
inactive: [10] | [3]

COc1ccc(-n2nc(CCC(=O)N(C)O)cc2-c2ccc(Cl)cc2)cc1
active: [1] 23.7 µM | [10] 21.1 µM
inactive: [3] | [6] | [9]

CCCCCCCCCCCCCCCCCCNC(=O)OC1CCN(C(=O)OC[C@H](COC(=O)N(Cc2cccc[n+]2CC)C(=O)c2ccccc2OC)OC)CC1
active: [1] 8.41 µM | [2] 21.9 µM | [4] 23.7 µM | [8] 8.71 µM

CC(C)=CCC/C(C)=C/CC/C(C)=C/CCC(=O)OC/C=C(\C)CCC=C(C)C
inactive: [1] | [2] | [3] | [6] | [7] | [9]

CC[N+](CC)(CC)CCOC(=O)C(C1CCCC1)C1CCCC1
inactive: [2] | [10] | [3] | [4] | [5] | [6]

CC(=O)N1CCN(c2ccc(O)cc2)CC1
inactive: [1] | [10] | [3] | [4] | [5] | [6] | [7] | [8] | [9]

C/C=C(/C(=C/C)c1ccc(OC(C)=O)cc1)c1ccc(OC(C)=O)cc1
active: [1] 5.31 µM
inactive: [2] | [3] | [5] | [8] | [9]

C=C(C)C(=O)OCC(O)CO (stereo unspecified)
inactive: [1] | [2] | [4] | [5] | [6] | [7] | [8] | [9]

O=C(O)/C=C(\CC(=O)O)C(=O)O
inactive: [1] | [10] | [3] | [5] | [6] | [7] | [8]

COC(=O)[C@H]1[C@H]2C[C@@H]3c4[nH]c5cc(OC)ccc5c4CCN3C[C@H]2C[C@@H](OC(=O)/C=C/c2ccc(O)c(OC)c2)[C@@H]1OC
active: [1] 5.96 µM | [4] 16.8 µM | [7] 21.1 µM

C[C@H](N)C(=O)N[C@@H](C)C(=O)NC1[C@H]2CN(c3nc4c(cc3F)c(=O)c(C(=O)O)cn4-c3ccc(F)cc3F)C[C@@H]12 (stereo partly specified)
inactive: [1] | [10] | [3] | [4] | [9]

CC(C)(C)C1CCC(CC2=C(O)c3ccccc3C(=O)C2=O)CC1 (stereo unspecified)
inactive: [3]
active: [1] 5.31 µM | [7] 9.44 µM

[O-][n+]1cccc(/C(Cl)=N/OC[C@@H](O)CN2CCCCC2)c1
inactive: [1] | [2] | [4] | [5] | [7] | [8] | [9]

O=C1NCCN1CCN1CCC(c2cn(-c3ccc(F)cc3)c3ccc(Cl)cc23)CC1
active: [1] 6.68 µM | [10] 21.1 µM | [4] 21.1 µM | [5] 21.7 µM | [7] 8.41 µM

OCc1c[nH]c2ccccc12
active: [1] 21.7 µM
inactive: [2] | [9]

O=C(Nc1ccc(Cl)cc1)Nc1ccc(Cl)c(Cl)c1
active: [1] 18.8 µM | [10] 23.7 µM | [5] 12.2 µM

Nc1nc(=O)n([C@@H]2O[C@H](CO)[C@@H](O)[C@@H]2F)cc1I
inactive: [1] | [10] | [3] | [4] | [5] | [6] | [7] | [9]

O=C1NC2CCCCN2C12CCN(CCCN1c3ccccc3CCc3ccc(Cl)cc31)CC2 (stereo unspecified)
active: [1] 16.8 µM | [2] 30.9 µM | [4] 23.7 µM | [5] 27.3 µM | [8] 15.5 µM

CCN1CCN(c2cc(-c3ccc(F)cc3)c3c(n2)CCCCCC3)CC1
inactive: [1] | [10] | [3] | [5] | [6] | [7] | [8] | [9]

CC(=O)Nc1ccn(C2COC(COC(=O)c3ccccc3)O2)c(=O)n1 (stereo unspecified)
active: [1] 0.75 µM | [10] 2.37 µM
inactive: [3] | [4] | [9]

CC(C)(C)c1ccc(O)c(O)c1
active: [1] 6.86 µM | [10] 6.11 µM | [4] 48.6 µM | [5] 25 µM | [6] 17.2 µM | [7] 19.3 µM | [8] 25.2 µM

CN(C)CCOC1=Cc2ccccc2Sc2ccc(Cl)cc21
inactive: [1] | [10] | [6] | [7] | [9]

Nc1cccc2c(N)cccc12
active: [1] 24.3 µM | [4] 27.3 µM | [5] 28 µM
inactive: [3] | [7]

Cc1cc2nc3ccc(=[N+](C)C)cc-3sc2cc1N
active: [1] 1.33 µM | [2] 17.4 µM | [4] 2.99 µM | [5] 10.9 µM | [6] 5.96 µM | [7] 1.33 µM | [8] 15.5 µM | [9] 2.99 µM

O=c1[nH]sc2cc(Cl)ccc12
active: [1] 0.001 µM | [10] 0.001 µM | [5] 0.217 µM | [6] 0.168 µM | [7] 0.001 µM | [9] 18.8 µM

Cc1nc(N)nc(N)c1-c1ccc(Cl)c(Cl)c1
inactive: [6] | [9]
active: [1] 0.0335 µM | [2] 0.55 µM | [8] 0.872 µM

CN(C)[C@@H]1C(=O)C(C(N)=O)=C(O)[C@@]2(O)C(=O)C3=C(O)c4c(O)cccc4C[C@H]3C[C@@H]12
inactive: [1] | [10] | [3] | [4] | [6]

CC(=O)[C@@]1(O)CC[C@H]2[C@@H]3C[C@H](C)C4=CC(=O)CC[C@]4(C)[C@H]3CC[C@@]21C
inactive: [2] | [10] | [3] | [4] | [5] | [6]

From PubChem BioAssay (NCATS)
